Laboratory results: PubChem BioAssay AID1159580 (chemical genetic matrix, 2015)
Hit rate of the full screen: of about 5,500 compounds, about 2,000 (36%) were called active. Not shown: some 18% with an inconclusive outcome. No stated cut-off is given here; in the data, active means normalized growth mostly below about 0.91 (no sharp cut-off); inconclusive means no clear call, values can overlap the other calls; inactive means mostly above about 0.92. This is one part of the list.

Experiment: chemical genetic growth profiling, strain panel (AID 1159580);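 further: tested at 20 µM; growth read once vehicle control cultures reached saturation at 30 °C; 1 = growth at the plate median or of vehicle wells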
Settings: S. cerevisiae deletion strains, growth OD

Measured: normalized growth

CCCCCCCCCCC[C@@H](C[C@H]1OC(=O)[C@H]1CCCCCC)OC(=O)[C@@H](CC(C)C)NC=O
inactive: locus YAL013W, strain DEP1, stronger effect = lower value 1.05 | locus YAL021C, strain ccr4, stronger effect = lower value 1.01 | locus YAL026C, strain drs2, stronger effect = lower value 1.05 | locus YAL030W, strain snc1, stronger effect = lower value 1.03 | locus YBL061C, strain skt5, stronger effect = lower value 1.02 | locus YBR009C, strain hhf1, stronger effect = lower value 1.04 | locus YBR021W, strain FUR4, stronger effect = lower value 1.05 | locus YBR023C, strain chs3, stronger effect = lower value 0.994 | locus YBR171W, strain sec66, stronger effect = lower value 1.06 | locus YBR229C, strain ROT2, stronger effect = lower value 1.02 | locus YBR231C, strain swc5, stronger effect = lower value 0.965 | locus YBR279W, strain paf1, stronger effect = lower value 1 | locus YCL011C, strain gbp2, stronger effect = lower value 1.05 | locus YCL016C, strain dcc1, stronger effect = lower value 1.01 | locus YCL029C, strain bik1, stronger effect = lower value 1.03 | locus YCL061C, strain MRC1, stronger effect = lower value 1.05 | locus YCL069W, strain vba3, stronger effect = lower value 1.05 | locus YCR088W, strain abp1, stronger effect = lower value 1.02 | locus YDL005C, strain med2, stronger effect = lower value 1.03 | locus YDL035C, strain GPR1, stronger effect = lower value 1.05 | locus YDL040C, strain nat1, stronger effect = lower value 1 | locus YDL074C, strain BRE1, stronger effect = lower value 1.05 | locus YDL101C, strain DUN1, stronger effect = lower value 1.02 | locus YDL134C, strain PPH21, stronger effect = lower value 1.02 | locus YDL185W, strain tfp1, stronger effect = lower value 0.992 | locus YDL192W, strain arf1, stronger effect = lower value 1.03 | locus YDR001C, strain nth1, stronger effect = lower value 1.05 | locus YDR069C, strain doa4, stronger effect = lower value 1.02 | locus YDR101C, strain arx1, stronger effect = lower value 1.03 | locus YDR137W, strain rgp1, stronger effect = lower value 0.978 | locus YDR150W, strain NUM1, stronger effect = lower value 1.06 | locus YDR159W, strain sac3, stronger effect = lower value 1.01 | locus YDR162C, strain NBP2, stronger effect = lower value 1.02 | locus YDR195W, strain ref2 1.02 | locus YDR297W, strain sur2, stronger effect = lower value 1.04 | locus YDR318W, strain mcm21, stronger effect = lower value 1.01 | locus YDR334W, strain swr1, stronger effect = lower value 1.03 | locus YDR335W, strain msn5, stronger effect = lower value 1.05 | locus YDR388W, stronger effect = lower value 1.02 | locus YDR392W, strain spt3, stronger effect = lower value 1.1 | locus YDR502C, strain sam2, stronger effect = lower value 1.03 | locus YEL003W, strain gim4, stronger effect = lower value 1.02 | locus YEL037C, strain rad23, stronger effect = lower value 1.06 | locus YEL061C, strain CIN8 (second series), stronger effect = lower value 1.04 | locus YEL061C, strain CIN8, stronger effect = lower value 1.01 | locus YER015W, strain faa2, stronger effect = lower value 1.02 | locus YER016W, strain bim1, stronger effect = lower value 1.01 | locus YER110C, stronger effect = lower value 1.02 | locus YER111C, strain swi4, stronger effect = lower value 1.06 | locus YER155C, strain BEM2 (second series), stronger effect = lower value 1.07 | locus YER155C, strain BEM2, stronger effect = lower value 1.03 | locus YER167W, strain BCK2, stronger effect = lower value 1.02 | locus YFR010W, strain ubp6, stronger effect = lower value 1.05 | locus YGL078C, strain dbp3, stronger effect = lower value 1.03 | locus YGL086W, strain mad1, stronger effect = lower value 1.01 | locus YGL167C, strain pmr1, stronger effect = lower value 0.994 | locus YGL173C, strain kem1, stronger effect = lower value 1.04 | locus YGL227W, strain vid30, stronger effect = lower value 1.02 | locus YGL240W, strain doc1, stronger effect = lower value 1.06 | locus YGL248W, strain PDE1, stronger effect = lower value 1.03 | locus YGL253W, strain hxk2, stronger effect = lower value 1.04 | locus YGR078C, strain PAC10, stronger effect = lower value 1.05 | locus YGR135W, strain pre9, stronger effect = lower value 1.02 | locus YGR252W, strain gcn5, stronger effect = lower value 1.08 | locus YHR013C, strain ard1, stronger effect = lower value 1.03 | locus YHR027C, strain rpn1, stronger effect = lower value 1.05 | locus YHR030C, strain SLT2, stronger effect = lower value 1.04 | locus YHR079C, strain IRE1 (second series), stronger effect = lower value 1 | locus YHR094C, strain hxt1, stronger effect = lower value 1 | locus YHR129C, strain ARP1, stronger effect = lower value 1.04 | locus YHR142W, strain chs7, stronger effect = lower value 1.04 | locus YHR200W, strain rpn10, stronger effect = lower value 1.03 | locus YIL066C, strain RNR3, stronger effect = lower value 1.03 | locus YIL073C, strain SPO22, stronger effect = lower value 1.06 | locus YIL125W, strain kgd1, stronger effect = lower value 1 | locus YIR030C, strain dcg1, stronger effect = lower value 1.03 | locus YJL092W, strain hpr5, stronger effect = lower value 1.04 | locus YJL095W, strain BCK1 (second series), stronger effect = lower value 1.03 | locus YJL095W, strain BCK1, stronger effect = lower value 1.05 | locus YJL115W, strain asf1, stronger effect = lower value 1.06 | locus YJL129C, strain trk1, stronger effect = lower value 1.04 | locus YJL134W, strain LCB3, stronger effect = lower value 1.02 | locus YJL154C, strain vps35, stronger effect = lower value 1.07 | locus YJL164C, strain tpk1, stronger effect = lower value 1.04 | locus YJL166W, strain qcr8, stronger effect = lower value 1.04 | locus YJL168C, strain set2, stronger effect = lower value 1 | locus YJL187C, strain SWE1 (second series), stronger effect = lower value 1.03 | locus YJL187C, strain SWE1, stronger effect = lower value 1.04
